Assay outcomes from PubChem.
USP7 inh – human USP7 deubiquitinase inhibition. Q93009. purified USP7, Ub-rhodamine cleavage fluorescence. inhibition, % at 20 µM. 47,000 compounds, 0.3% hits. AID 1645854
UCHL1 block – inhibitors of human UCHL1 deubiquitinase. P09936. purified UCHL1, Ub-rhodamine cleavage fluorescence. inhibition, % at 20 µM. 47,000 compounds, 0.2% hits. AID 1645859
USP8 inh – human USP8 deubiquitinase inhibition; purified USP8, Ub-rhodamine cleavage fluorescence, 30 min; inhibition, % at 20 µM; 47,000 compounds, 4.2% hits
USP10 inh – human USP10 deubiquitinase inhibition; purified USP10, Ub-rhodamine fluorescence, 60 min; inhibition, % at 20 µM; 47,000 compounds, 1.1% hits
Each line names hits and unclear results; the compound was inactive in the other large screens. Shown are actives, neighbours in structure and some others; about 5% of the full set was active somewhere. No stated cut-off is given here; in the data, active means inhibition above about 30%; inactive means the rest.

Cc1nc(N2CCN(C)CC2)ncc1-c1cc(=O)[nH]c(N2CCCC2)n1	none
O=C1NCc2ccccc2CC12CCN(C/C=C/c1ccccc1)C2 (centres undefined)	none
CCOC(=O)c1cc2c(ccn2C)n1CC(=O)N(Cc1ccccc1)c1ccc(F)cc1	USP8 inh 39
Nc1ccc([N+](=O)[O-])cc1NC(=O)CSc1ccc2ccccc2c1	USP8 inh 41.3
CCc1nn(CC(=O)NCc2ccco2)c(=O)c2cc3ccccc3n12	none
COc1ccc2c(CCN=C(NC(C)=O)Nc3nc(C)cc(C)n3)c[nH]c2c1	USP7 inh 34.4
Cc1ccc(C(=O)c2cn(CC(=O)Nc3ccccc3)c3ccc(C)cc3c2=O)cc1	USP8 inh 61.9, USP10 inh 35.6
CCCc1nnc(NC(=O)c2cc(-c3ccccc3O)n[nH]2)s1	USP10 inh 54.4
Cc1cc2c(cc1CCc1cc3c(cc1C)OCO3)OCO2	none
Cc1ccc(C)c(NC(=O)Cn2cc(C(=O)C3CC3)c3ccccc32)c1	USP7 inh 35.4, USP8 inh 92.9, USP10 inh 45.6
COc1ccc([C@@H]2CN(Cc3cccnc3)C[C@H]2c2cc(=O)[nH]c(C)n2)cc1	none
O=C(Cn1c(=O)c2c(ncn2Cc2ccccc2)n(Cc2ccccc2)c1=O)c1ccc(Br)cc1	none
CCn1cc(S(=O)(=O)NCc2cc(F)cc(F)c2)c2cccnc21	USP8 inh 48.3
CC1=C(C(=O)N2CCCCC2)C(c2cccs2)n2c(nc3ccccc32)N1 (centres undefined)	none
Clc1cccc(CN2CCC3(COCc4cnc(-c5cccnc5)nc43)C2)c1 (centres undefined)	none
CC(O)[C@@H](NC(=O)C1(c2ccccc2)CCN(C(=O)[C@@H]2Cc3ccccc3CN2C(=O)OC(C)(C)C)CC1)C(=O)O (some centres undefined)	none
C=C(C)Cn1c(CNC(=O)Cc2ccccc2)nc2ccccc21	none
CC(C)OC(=O)c1cc2c(ccn2C)n1CC(=O)N(Cc1ccccc1)c1ccc(F)cc1	USP8 inh 56
COc1ccccc1-c1cc2n(n1)CCN(C(=O)c1cccnc1)C2	none
Cc1ccc(NC(=O)N2CCC(c3nc(C(=O)N(C)C)c(C)o3)CC2)cc1Cl	none
CC(=O)Nc1c(C)noc1/C=C/c1ccc(S(=O)(=O)Nc2cccc(C(C)=O)c2)s1	none
COc1ccc2cc(CN(Cc3ccc(F)cc3)C(=O)NC3CCCCC3)c(=O)[nH]c2c1	none
O=C(Nc1ccc(F)cc1)Nc1ccccc1OCc1cc(=O)n2ccccc2n1	USP8 inh 42.8
c1ccc(Cn2c(CNc3cccc4ccccc34)nc3ccccc32)cc1	USP8 inh 58
O=C(c1cccc2c1OCCO2)N1CCOC(CCc2ccncn2)C1 (centres undefined)	none
COc1ccc(C(=O)Nc2ccccc2C(=O)NC(Cc2ccc(O)cc2)C(=O)NNC(=O)c2ccccc2Cl)cc1 (centres undefined)	USP8 inh 59, USP10 inh 62
Cn1c(-c2c(N)n(Cc3ccc(Cl)cc3)c3nc4ccccc4nc23)nc2ccccc21	USP8 inh 57.0
Cc1ccc(S(=O)(=O)CCC(=O)OCC(=O)c2cc(C)n(-c3ccc4c(c3)OCO4)c2C)cc1	USP8 inh 57.9
Cc1ccc(NC(=O)CC(C)CC(=O)Nc2ccc(C(C)C)cc2)cc1Cl (centres undefined)	USP8 inh 31.2
COc1cccc(N2CC(=O)Nc3c(oc4nc(-c5ccccc5)cc(C)c34)C2=O)c1	USP8 inh 32.3
CC(=O)O[C@@H](C/C=C(\C)C(=O)O)[C@@H](C)[C@H]1C[C@H](OC(C)=O)[C@@]2(C)C3=CC[C@H]4C(C)(C)[C@H](O)CC[C@]4(C)C3=CC[C@]12C	USP10 inh 52.0
CC(C)OC(=O)c1cc2c(ccn2C)n1Cc1ccc2ccccc2n1	USP8 inh 56
Cc1noc(-c2cc(=O)n(CC(=O)NC3CCCC3)c3ccccc23)n1	USP8 inh 34.8
CCC(C(=O)N1CCc2cc(OC)c(OC)cc2C1COc1ccccc1OC)c1ccccc1 (centres undefined)	USP8 inh 58.9
Cc1noc(-c2cc(=O)n(CC(=O)Nc3ccccc3)c3ccccc23)n1	none
CN(C(=O)c1cccs1)c1nc2c(s1)CCc1occc1-2	none
O=c1[nH][nH]c(=O)c2n[nH]nc12	USP8 inh 92
CCOC(=O)c1cc2c(ccn2C)n1CC(=O)NC(c1ccccc1)c1ccccc1	USP8 inh 65
COCC(=O)N1CCC(c2ccnc(Nc3ccc(C)cn3)n2)C1 (centres undefined)	none
CC(C)CCn1c(N)c(-c2nc3ccccc3[nH]2)c2nc3ccccc3nc21	none
